# Screens deposited in PubChem BioAssay by National Center for Advancing Translational Sciences (NCATS).
# Shiga toxin inh: A qHTS for Small Molecule Inhibitors of Shiga Toxin | Vero cells, Shiga toxin protein synthesis inhibition reporter | inhibition, % at 38.7 µM | hit rate 9.2% among 290,000 | AID 2315, 2010; in the data active = inhibition mostly above about 28%, no sharp cut-off; inactive = mostly below about 43%; note: 0% is about no effect
# LmPK inh: qHTS Assay for Inhibitors of Leishmania Mexicana Pyruvate Kinase (LmPK) | purified LmPK, Kinase-Glo ATP luminescence, 1 h | Q27686 | AID 1721, 2009 | hit rate 0.37% among 290,000 | Potency, µM (series often up to 57.5 µM), inactives show at the top dose activity change, negative = inhibition, most hits filed as inhibitors; note: potency is the fitted concentration of half-maximal effect; % is set by controls: 0 for no effect and ±100 for the full control effect
# Target sequence (Q27686 whole entry, looked up): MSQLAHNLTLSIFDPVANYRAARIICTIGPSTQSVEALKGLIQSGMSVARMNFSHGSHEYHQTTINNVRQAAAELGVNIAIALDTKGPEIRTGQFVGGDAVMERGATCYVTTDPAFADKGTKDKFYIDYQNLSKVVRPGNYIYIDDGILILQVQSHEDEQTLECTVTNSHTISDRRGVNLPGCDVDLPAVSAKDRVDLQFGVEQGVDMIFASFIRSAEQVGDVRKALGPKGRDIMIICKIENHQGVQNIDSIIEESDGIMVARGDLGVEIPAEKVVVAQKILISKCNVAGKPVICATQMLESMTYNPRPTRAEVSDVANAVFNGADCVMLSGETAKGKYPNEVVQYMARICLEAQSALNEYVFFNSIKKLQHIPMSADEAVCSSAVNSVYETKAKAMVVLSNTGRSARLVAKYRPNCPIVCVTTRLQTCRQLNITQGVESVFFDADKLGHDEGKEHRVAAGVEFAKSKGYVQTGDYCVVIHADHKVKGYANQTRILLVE
#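 Screened at intermediate enzyme activity to detect both inhibitors and activators: LmPK at 0.1 nM, with a 0.5 nM enzyme column as activation reference. PEP 0.5 mM, ADP 0.1 mM; ATP detected by luminescence after 1 h.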
# Pf growth 96h: Primary qHTS for delayed death inhibitors of the malarial parasite plastid, 96 hour incubation; hit rate 6.9% among 320,000; Potency, µM (highest dose often 28.7 µM), without a hit: top-dose activity change, negative = inhibition, most hits filed as inhibitors; AID 504834, 2011; P. falciparum luciferase reporter growth, 96 h; note: potency is the fitted concentration of half-maximal effect; % is set by controls: 0 for no effect and ±100 for the full control effect
#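 Compounds incubated with erythrocytes infected by luciferase-expressing P. falciparum (2% hematocrit, 0.05% parasitemia final) for 96 hours, 37 C in 5% CO2. Growth inhibition scored as decreased luciferase luminescence.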
# Pf growth 48h: Primary qHTS for delayed death inhibitors of the malarial parasite plastid, 48 hour incubation. P. falciparum luciferase growth in erythrocytes, 48 h. Potency, µM (series often up to 28.7 µM), inactives show top-dose activity change, negative = inhibition, actives largely listed as inhibitors. hit rate 5.9% among 310,000. AID 504832, 2011; note: potency is the fitted concentration of half-maximal effect; % is set by controls: 0 for no effect and ±100 for the full control effect
#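 First compound was added to culture medium, then infected red cells at 0.1% parasitemia and 2% hematocrit (final). After incubation at 37 C under 5% CO2, luciferase detection reagent was dispensed and light output recorded.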
# CHX counter: Cycloheximide Counterscreen for Small Molecule Inhibitors of Shiga Toxin; cell reporter, cycloheximide protein synthesis inhibition counterscreen; max response, %; hit rate 12% among 300,000; AID 2314, 2010; in the data active = max response mostly above about 13%, no sharp cut-off; inactive = mostly below about 14%; note: read at 38.3 µM for the half of the compounds with a filed dose; 0% is about no effect
# * hit, by the source's call; i = inactive; ? = inconclusive; / = no result shown; ! = not confirmed by another sample; [ ] = remark or other dose. Most compounds without a hit are left out; they make up all but 22% or so of the library. Unless noted, calls come from the whole dose curve; as a rule, active = well fitted inhibition curve with a large enough effect; inconclusive = small, poorly fitted or top-dose-only effect, or another doubt; inactive = no such curve, though single readings can be large or run the other way.
SMILES,Shiga toxin inh,LmPK inh,Pf growth 96h,Pf growth 48h,CHX counter
CSc1cccc(NC(=O)Nc2ccccc2C(N)=O)c1,39*,-23%,?,?,47*
CN(CC(=O)Nc1cccc(F)c1)C(=O)c1cc(S(=O)(=O)N(C)C)ccc1N1CCCC1,5,-4%,-13%,-8%,-3
CC(C)CCOc1ncnc2c1sc1nc3c(cc12)CSC(C)(C)C3,-7,0%,?,12µM*,15*
COc1ccc(NC(=O)CNC(=O)c2ccco2)cc1,73*,-7%,?,41%,51*
CCOC(=O)C1CCCN(S(=O)(=O)c2cnc(Cl)c(Br)c2)C1 (centres undefined),-9,-1%,39%,2%,18
CCCCCC(=O)Nc1ccc(-c2nnc3n2CCCCC3)cc1,-19,-6%,?,?,2
CCOC(=O)N1CCC(N2Cc3cccc(C(=O)NCc4ccc(OC)cc4)c3C2=O)CC1,-12,3%,-1%,7.4µM*,-2
O=C1C=CC(=O)C(Cl)=C1,53,/,/,/,16
Cc1nn(-c2ccccc2)c2sc(C(=O)NC3CCCCC3)cc12,18,2%,5%,?,5
CC(=O)c1c(C)[nH]c(C(=O)CN2CCN(S(=O)(=O)c3ccc(C(C)C)cc3)CC2)c1C,/,/,12µM*,12µM*,/
CSc1ccc2c(c1)N(CCC1CCCCN1C)c1ccccc1S2 (centres undefined),-23,5%,?,9.3µM*,-7
O=[N+]([O-])c1cc(-c2nnc(-c3ccccc3)o2)ccc1Oc1ccc(Cl)cc1,61*,-5%,57%,93%,32*
COc1ccc(C(=O)NCC(c2ccco2)N2CCCC2)cc1S(=O)(=O)N1CCCCC1C (centres undefined),/,/,5.2µM*,?,/
Cc1cc(C)c(NC(=O)C2CCN(C(=O)c3ccco3)CC2)c(C)c1,-6,-3%,0%,21%,-3
Cc1noc(C)c1COc1cccc(C(=O)Nc2ccc3c(c2)OCO3)c1,61*,0%,-28%,55%,28*
O=C(NCc1ccccn1)c1n[nH]c2ccccc12,62,-2%,13%[5.75 µM],33%,27
COc1ccc(NC(=O)c2cccs2)cc1,78*,?,?,333%,41*
CCOC(=O)c1cc(C(=O)Nc2ccc(C)c(F)c2)nn1C,62*,-8%,248%,110%,44*
O=S(=O)(NCCCNS(=O)(=O)c1c(F)cccc1F)c1ccc2c(c1)OCCO2,2,/,3%,-2%,2
CC(C)N1CCN(Cc2cnc(N3CCCC3)s2)CC1CCO (centres undefined),-7,-1%,9.3µM*,8%,-3
O=c1cc(-c2cccc(-c3ccc(C(F)(F)F)cc3)c2)c2cc3c(cc2o1)OCO3,i,/,/,/,8
CC(C)CCNC(=O)c1cc2c(=O)n3ccccc3nc2s1,41*,-7%,1%,43%,20*
COc1ccc(N(CC(=O)Nc2ccc(OC)c(Cl)c2)S(=O)(=O)c2c(C)noc2C)cc1,-14,3%,27%,8.3µM*,-4
COC(=O)c1ccc(NC(=O)Nc2ccc(OC)c(OC)c2)cc1,12,-3%,-48%[5.75 µM],-9%,-2
CC(=O)Oc1c(I)cc(I)cc1C(=O)Nc1ccc(Cl)cc1,36,-3%,?,-6%,24*
SMILES,Shiga toxin inh,LmPK inh,Pf growth 96h,Pf growth 48h,CHX counter
COc1ccc(Cl)cc1NC(=S)NCc1ccc(S(N)(=O)=O)cc1,43,1%,12µM*,19%,-3
CCCN1CCC(=O)N([C@H](CSc2ccccc2)c2ccccc2)CC1,19,7%,?,?,24*
CC1(C)CN(C(Cc2ccccc2)C(N)=O)C1=O (centres undefined),-1,1%,31%,40%,5
CCOC(=O)N1CCN(S(=O)(=O)N2CCCC(C(=O)NCCc3ccc(OCC)c(OCC)c3)C2)CC1 (centres undefined),4,0%,-2%,0%,-2
O=C(NC1CCCCC1)c1ccc(N2CCOCC2)c([N+](=O)[O-])c1,/,3%,?,-2%,-4
O=S(=O)(c1ccccc1)c1nc(-c2ccccc2)oc1N1CCCCC1,77*,4%,12%,/,24*
CN(C)/C=N/c1ncc(C(=O)c2ccc3ccccc3c2)s1,32,5%,42%,35%,33*
CCOC(=O)C1=C(C)NC(SCC(=O)Nc2cc(C)on2)=C(C#N)C1c1cccs1 (centres undefined),-14,-10%,?,10µM*,-3
CCOc1ccc(N(CC(=O)NCCc2ccc(C)cc2)S(=O)(=O)c2c(C)noc2C)cc1,-5,13%,?,?,-2
CN(C)CCNC(=O)c1scc2c1CCCC2,-7,5%,0%,72%,-2
CC(C)(C)NC(=O)CSc1ncnc2c1cnn2-c1ccccc1,32,-4%,0%,?,30*
O=S(=O)(c1ccc(S(=O)(=O)N2CCC(O)CC2)cc1)N1CCCC1,-3,-3%,13%,3%,-4
Cc1ccc(OC[C@H](O)[C@H](C)NC(C)C)c2c1CCC2,/,/,?,9.3µM*,/
Cc1c(OCC(=O)NC2CC(C)(C)NC(C)(C)C2)ccc2c1oc(=O)c1ccccc12,7,9%,3.3µM*,3.7µM*,10
Cc1ccc2c(c1)C(c1ccccc1)N(C(=O)c1ccc(Br)cc1)CC(=O)N2 (centres undefined),-8,0%,-19%,0%[0.00184 µM],-4
CN(Cc1ccccc1)Cc1nc2c(c(=O)n(C)c(=O)n2C)n1Cc1ccc(F)cc1,-12,5%,12µM*,12µM*,-1
Cc1cc(C(=O)Nc2nnc(C3CCCCC3)s2)cs1,63,-3%,0%,109%,38*
CC1CC(C)CN(C(=O)C(C)N2CCN(S(=O)(=O)c3cccs3)CC2)C1 (centres undefined),/,/,-44%,?,/
COc1ccc(Cl)c2c1[nH]c1nc(SCc3cccnc3)nnc12,21,8%,27%,-4%,10
COc1ccc(/C=N/NC(C)(C)C)c(OC)c1,-6,1%,23%,-9%,-1
Cc1ccccc1C(=O)Oc1ccc2ccc(O)cc2c1,/,8%,123%,217%,59*
Cc1ccc(C)c(Cn2nnc3c(=O)[nH]c(C(=O)NCC4CCCO4)nc32)c1 (centres undefined),14,0%,?,?,-2
Cc1ccc2oc(-c3cccc(NC(=O)Cn4cnc5c(=O)n(C)c(=O)n(C)c54)c3)nc2c1,137*,-14%,436%,172%,34*
COCCn1c(C)cc(C(=O)CSc2nnc3ccccn23)c1C,-8,-18%,17%,/,13
CCCCn1c(N)c(N(CCC(C)C)C(=O)c2ccc(N3CCCC3=O)cc2)c(=O)[nH]c1=O,/,/,-4%,-2%,/
COc1cc(/C=C/c2ccc3cccc(OC)c3n2)c(O)c([N+](=O)[O-])c1,18,-4%,-3%,?,1
CCn1nc(C)c(Br)c1-c1nc(-c2ccc(C)cc2)no1,7,0%,-7%,15%,1
O=C(CSc1nnc(-c2cccs2)n1Cc1ccccc1)NCc1ccc2c(c1)OCO2,-7,0%,?,/,10
CCN(C(=O)N1CCOCC1)c1ccccc1C,18,0%,6.6µM*,0%,-2
